Among all 360,000 compounds or so, about 430 (0.12%) were called active.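 Rule for the calls: active = inhibition above the campaign mean plus 3 SD, with each screening campaign given its own cutoff (cut at about 60% in these data); inactive = the rest.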 The entries come from a sample that favours actives as a whole.
biological target: Nuclear receptor coactivator 1 (Homo sapiens) (UniProt Q15788); experiment: SRC1 coactivator transcriptional activity inhibitors, primary screen, cell-based, luminescence (AID 588354); details: HEK293 GAL4-SRC1 luciferase reporter, at 3.6 µM, active compounds read high;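 note: 0% = DMSO treated cells and 100% = gossypol at 36 µM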
Sequence (Q15788 whole entry, looked up, the tested form may be a part): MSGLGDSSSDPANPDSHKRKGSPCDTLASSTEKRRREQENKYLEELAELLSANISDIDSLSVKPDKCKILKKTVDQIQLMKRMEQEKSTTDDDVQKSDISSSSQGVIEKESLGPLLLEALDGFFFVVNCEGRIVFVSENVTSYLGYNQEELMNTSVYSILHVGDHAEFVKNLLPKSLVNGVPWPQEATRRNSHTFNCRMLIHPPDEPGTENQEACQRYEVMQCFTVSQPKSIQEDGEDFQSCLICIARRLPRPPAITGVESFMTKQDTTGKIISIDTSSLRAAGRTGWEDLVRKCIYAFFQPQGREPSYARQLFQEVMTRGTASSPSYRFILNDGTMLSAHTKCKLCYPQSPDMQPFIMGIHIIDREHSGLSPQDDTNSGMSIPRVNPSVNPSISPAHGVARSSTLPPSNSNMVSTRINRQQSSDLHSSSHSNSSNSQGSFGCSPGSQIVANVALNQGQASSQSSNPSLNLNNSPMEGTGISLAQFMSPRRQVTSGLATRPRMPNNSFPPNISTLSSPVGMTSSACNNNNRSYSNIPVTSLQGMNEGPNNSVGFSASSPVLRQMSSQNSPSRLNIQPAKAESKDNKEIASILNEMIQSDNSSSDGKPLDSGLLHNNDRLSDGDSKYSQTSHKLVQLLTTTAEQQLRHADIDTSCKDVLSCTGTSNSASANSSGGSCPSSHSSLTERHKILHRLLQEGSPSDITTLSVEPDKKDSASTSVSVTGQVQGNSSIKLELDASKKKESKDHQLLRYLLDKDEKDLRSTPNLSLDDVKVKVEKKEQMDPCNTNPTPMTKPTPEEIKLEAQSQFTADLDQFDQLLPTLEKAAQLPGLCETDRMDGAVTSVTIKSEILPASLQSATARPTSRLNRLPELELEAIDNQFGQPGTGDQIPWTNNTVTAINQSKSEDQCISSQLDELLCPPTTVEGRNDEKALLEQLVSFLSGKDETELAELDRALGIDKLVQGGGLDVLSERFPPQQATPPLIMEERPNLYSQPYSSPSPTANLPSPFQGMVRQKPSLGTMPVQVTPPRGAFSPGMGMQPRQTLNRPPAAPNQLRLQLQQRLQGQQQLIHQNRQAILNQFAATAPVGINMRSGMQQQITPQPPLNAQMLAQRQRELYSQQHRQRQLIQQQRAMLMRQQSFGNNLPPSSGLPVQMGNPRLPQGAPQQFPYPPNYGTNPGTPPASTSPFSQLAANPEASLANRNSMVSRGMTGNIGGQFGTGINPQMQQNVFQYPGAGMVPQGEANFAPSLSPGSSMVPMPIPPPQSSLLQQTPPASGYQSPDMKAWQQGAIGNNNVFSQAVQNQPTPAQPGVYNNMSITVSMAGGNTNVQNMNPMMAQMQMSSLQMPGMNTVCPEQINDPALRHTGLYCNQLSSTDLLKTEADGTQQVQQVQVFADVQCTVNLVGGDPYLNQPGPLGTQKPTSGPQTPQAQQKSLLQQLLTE

Compound	inhibition
COCCCC1CCN(C(=O)C2CCC(=O)N(C3CCCCCC3)C2)CC1 (stereo not drawn)	2.7% (inactive)
CCCc1noc2c1/C(=N\O)CCC2	7.65% (inactive)
COc1ccc(Nc2ncnc3ccc(Br)cc23)c(OC)c1	81.9% (active)
c1ccc2cc3c(NCCN4CCOCC4)ccnc3cc2c1	61.6% (active)
CCn1nc(C(=O)Nc2ccc(N3CCOCC3)cc2)c2ccccc2c1=O	-1.53% (inactive)
COc1ccc(NC(=O)CSc2nc(NS(=O)(=O)c3ccc(C)cc3)cc(=O)[nH]2)cc1	-19.6% (inactive)
CN(C)/C=C(/C(=O)c1ccccc1Cl)S(C)(=O)=O	-22.7% (inactive)
CN(c1ccc2nc3ccccc3c(=O)n2n1)C1CCCCC1	71.9% (active)
Cc1cc(NC(=O)CSc2nccn2-c2ccc([N+](=O)[O-])cc2)no1	-17% (inactive)
COc1ccc(CNC(=O)CN2C(=O)c3ccccc3S2(=O)=O)cc1	2.81% (inactive)
COc1ccc(-c2nnc(SCC(=O)Nc3cccnc3Cl)n2C)cc1	16.4% (inactive)
CCC(C)NC(=O)c1cc(Cl)ccc1OC (stereo not drawn)	3% (inactive)
N#CC1(NC(=O)COC(=O)CSc2ccc(F)cc2)CCCCC1	20.2% (inactive)
O=C(Nc1cccc(Cc2ccccc2)c1)Nc1ccc2nc([C@@H]3O[C@H](CO)[C@@H](O)[C@H](O)[C@H]3O)[nH]c2c1	-1.54% (inactive)
CCOC(=O)c1cc(C(=O)Nc2ccc(S(=O)(=O)Nc3ccc(OC)cc3)cc2)nn1C	7.15% (inactive)
CCCCc1nc2c(=O)[nH]c3ccccc3c2o1	-5.89% (inactive)
CCCCCC(O)c1cccc(OCc2ccc3ccccc3n2)c1 (stereo not drawn)	-17.6% (inactive)
CC[C@H]1CN2CCc3cc(OC)c(OC)cc3[C@@H]2C[C@@H]1C[C@H]1NCCc2cc(OC)c(OC)cc21	94.8% (active)
CC(C)(C)NC(=O)C(c1ccco1)N(Cc1ccc2c(c1)OCO2)C(=O)Cn1nnc2ccccc21 (stereo not drawn)	11.9% (inactive)
O=C(COC(=O)CCOc1ccccc1)Nc1cc(S(=O)(=O)N2CCCCC2)ccc1Cl	-9.87% (inactive)
O=C(NCCc1ccccc1)Oc1ccc(Cl)cc1	-56.8% (inactive)
Cc1nnc(C)c2c(C)n(N)c(C)c12	3.29% (inactive)
FC(F)(F)c1nc(-c2ccccc2)ncc1-c1nnnn1-c1ccccc1	2.72% (inactive)

From PubChem BioAssay AID588354 (The Scripps Research Institute Molecular Screening Center, 2011)
